Data on 104 compounds can be found in ChEMBL document CHEMBL4513216, “Probing the Open Global Health Chemical Diversity Library for Multistage-Active Starting Points for Next-Generation Antimalarials” (ACS Infect Dis, 2020).

The whole screen tested about 69,000 compounds, of which about 8,600 (12%) showed an effect of 50% or more. This excerpt belongs to a sample that is enriched for strong results.

For the test, the system named is Plasmodium berghei. Briefly: Screen against P. berghei liver stage (PbLuc), transformed with Luciferase, at 10uM. Particulars: tested at 10 uM. In kind it is functional, HepG2.
For the compound `COc1cc(C2(C(=O)NC3CCC4(CC3)OCCO4)CC2)ccc1C`, the INHIBITION amounted to 10.3%. `CC(C)OCCN1CCC(C(=O)c2cc(F)ccc2F)CC1`: the INHIBITION is -13.5%. The result for `CNC(=O)Cn1ccc2ccc(NC(=O)NC(C)C(C)C)cc21` (centres undefined) reads 15.5%; that for `COc1cc(N2C[C@H]3CCC[C@@H](CN4CCOCC4)[C@H]3C2)ncn1`, 73%. The result for `Cc1nn(C(C)C)c2cn(CC(=O)NC3CCSCC3)nc12` reads -3.83%; that for `Cn1cc(CN2CCCN(C(=O)c3cn4ccccc4n3)CC2)cn1`, 56.6%.

In the case of `Cc1ncc(CN2CCCC2)c2cc(C(=O)c3ccc(Br)cc3)oc12`, the INHIBITION is recorded as 44.5%. On to `O=C1N(Cc2cccnc2)CCC12CCCN(c1ncc(F)cn1)C2` (centres undefined), for which the INHIBITION is recorded as -42%. The figure for `COCCN1CCC(CNc2cnc3ccccc3n2)CC1` is 46.1%.

On to `Cc1cnn(CC2CN(CCCS(=O)(=O)N(C)C)CCO2)c1` (centres undefined), for which the INHIBITION turned out to be 77.8%. The result for `COCc1ccc(C(=O)N2CCC(Oc3ccccc3OC)CC2)s1` reads -3.83%; that for `O=C(NCCC1CCN(CC(F)(F)F)CC1)C1COCCO1` (centres undefined), 21.8%. The result for `CCOc1ccccc1OC1CCN(C(=O)c2csnn2)CC1` reads 15.3%; that for `CCn1ccnc1CN1CCC(N(Cc2ncc(C)o2)C(C)=O)C1` (centres undefined), 48.2%.

As to `CCN(CC)c1ncc(Cl)c(C(=O)NC2CC2)n1`, the INHIBITION came out at 57.3%.

For `CCN(CC)c1ccc(NS(=O)(=O)c2cnn(C)c2)cn1`, the INHIBITION was 0.139%. With `Cc1nc(C#N)c(N2CCC(c3nc(-c4ccc(F)cc4)no3)CC2)o1`, the INHIBITION is given as 34%. For `CCc1ncnc2c1CCN(Cc1nccs1)CC2`, the INHIBITION was -2.41%. As to `COc1cccc(CN2CCN(c3cccc(C(C)C)n3)CC2)c1F`, the INHIBITION was -26.1%. Take `Cn1cncc1CN1CCc2nc3sccc3c(=O)n2CC1`: the INHIBITION amounted to -9.08%. `O=C1CN(c2ccc(CNC(=O)NCCO)cc2)CCN1`: the INHIBITION is 52.5%. Regarding `Cc1ccc(NC2CCN(C(=O)c3cc(C)sc3C)CC2)nn1`, the INHIBITION is on record as 9.14%. The figure for `COCC1CN(Cc2ccoc2)Cc2cn(C)nc21` (centres undefined) is 7.24%. The result for `Cn1c(C(=O)Nc2nc[nH]n2)cc2ccccc21` reads 41.9%. The figure for `COc1cccc(-c2noc3c2CN(c2ncnc4c2CCC4)CC3)c1` is 89.6%. In the case of `CC(C)CO[C@H]1CN(S(=O)(=O)c2cn(C)cn2)[C@@H]2CCCO[C@H]12`, the INHIBITION stood at 53.9%.

With `N#Cc1ccc(CNC(=O)NCCNC(=O)C2CCCC2)c(F)c1`, the INHIBITION is recorded as 52.8%. The result for `CCC(CC)NC(=O)c1nc2n(n1)-c1ccccc1S(=O)(=O)N2` reads -9.07%; that for `CC(C)CCC(=O)N1CCN(C(=O)c2ccc3nccn3c2)CC1`, 24.2%; that for `Cc1cc(CNC(=O)C(c2ccc(F)cc2)N(C)C)n[nH]1` (centres undefined), 37.3%. As for `O=C(CC1CCCC1)N1CCC2(CCN2Cc2ccc(F)cc2)C1` (centres undefined), the INHIBITION came to -43%. Turning to `CN1CCS(=O)(=O)[C@@H]2CCN(C(=O)CC(C)(C)C)CC[C@@H]21`, the INHIBITION is 35.8%. As for `CC(C#N)(NC(=O)c1ccc(C#N)cc1)C1CC1` (centres undefined), the INHIBITION came out at 2.45%. As to `Cc1noc(C)c1C(C)C(=O)N1CCCN(C)c2ccc(Cl)cc21` (centres undefined), the INHIBITION is recorded as 33.1%.

On to `Cc1nccc(-c2cccc(NCC(=O)N3CCOC(C)C3)c2)n1` (centres undefined), for which the INHIBITION worked out at 15.5%. As to `O=c1[nH]ncc(NCCOc2cccc(Br)c2)c1Cl`, the INHIBITION is on record as 15.6%. Regarding `Cc1noc(C)c1S(=O)(=O)NC(=O)COc1ccc2c(c1)CCC2`, the INHIBITION is given as 45.3%. The figure for `Cc1cc2cc(CNC3CCN(CC(=O)N(C)C)CC3)oc2cc1C` is 53.9%. Take `CC(C)CC(C)N(C)Cc1nnc(-c2ccco2)o1` (centres undefined): the INHIBITION is given as -17.5%. On to `Fc1cnc(N2CCCn3c(nnc3Cn3ccnc3)C2)nc1`, for which the INHIBITION is listed as -68%. `Cc1cccc(C(CNC(=O)NCc2cc[nH]n2)N2CCOCC2)c1` (centres undefined): the INHIBITION worked out at 35.95%.

`CC(C)c1ccc(CCC(=O)N2CCOCC2c2ncon2)cc1` (centres undefined): the INHIBITION is -3.2%. In the case of `COc1ccc(OCCNC(=O)N2CCS(=O)(=O)CC2)cc1`, the INHIBITION is on record as -16.35%. The result for `CCc1ccc(C(COC)NC(=O)c2ccc(NC(C)=O)cc2)o1` (centres undefined) reads 18.4%; that for `Cc1ccc(CN2Cc3c(C(=O)N4CCN(C)CC4)nn(C)c3C2)s1`, 3.25%.

On to `Cc1nc(CN2CCCC(N(C)CCc3cccs3)C2)no1` (centres undefined), for which the INHIBITION is 3.47%. The figure for `CS(=O)(=O)N1CC2(CCCN(CC3CC3)C2)Cc2ccccc21` (centres undefined) is 54.9%; for `CC(c1cc(F)ccc1F)N(C)C(=O)NCc1ccnc(N(C)C)c1` (centres undefined) it is 21.6%.

In the case of `CN(Cc1n[nH]c2c1CCC2)C(=O)c1cc(-c2cccn2C)n[nH]1`, the INHIBITION is given as -7.53%. For the compound `Cn1ccc(CN2CCC(Cc3ccccc3)CC2)cc1=O`, the INHIBITION is listed as -0.219%. With `CN(Cc1cccc(F)c1)C(=O)CN1CCOC(Cn2cncn2)C1` (centres undefined), the INHIBITION stood at 37.9%. Regarding `CN(Cc1nnc(C2CCC2)o1)C(C(N)=O)c1cccc(F)c1` (centres undefined), the INHIBITION was determined as 12.7%. The result for `CN1CCCC1(CCCc1cccnc1)C(=O)NCc1nccn1C` (centres undefined) reads 15.5%; that for `CSCC(=O)N1C[C@H](c2ccc(C)o2)[C@@H](N)C1`, -1.45%; that for `CN1CCN(c2cc(Sc3cccs3)nc(N)n2)CC1CCO` (centres undefined), 50.2%. For the compound `c1ccc(-c2nc3c(c(NCCn4cccc4)n2)CCNCC3)nc1`, the INHIBITION turned out to be 66.5%.

Take `CC(C)CC(=O)N1CCCn2cnc(CNS(C)(=O)=O)c2C1`: the INHIBITION is -3.33%. The figure for `O=C(Cn1c(=O)oc2ccccc21)N1Cc2cncnc2C1` is 15.4%; for `Cc1noc([C@@H]2C[C@H]3CN(Cc4ccc5c(c4)OCO5)C[C@H]3O2)n1` it is 42.1%. The result for `NC1CCCN(C(=O)c2csc(-c3ccc(C(F)(F)F)cc3)n2)CC1` (centres undefined) reads 32.4%; that for `COc1ccc(N2CCCC3(C2)CN(c2cccnc2)CCO3)cc1` (centres undefined), 8.85%; that for `Cc1nn(C)c(C)c1C1SCC(=O)Nc2c1c(O)nn2C(C)C` (centres undefined), 52.5%. The result for `COC(=O)COn1c(SC(C)C)nc2ccccc2c1=O` reads 28.3%. `CCCc1cc(C(=O)NC(C)c2ccccc2)n(C)n1` (centres undefined): the INHIBITION was found to be 8.7%. The result for `COc1ccc(OCCN(C)CCCn2cnc3c(N)ncnc32)cc1` reads 10.6%; that for `CNCc1n[nH]c(=O)n1-c1cccc(Cl)c1Cl`, 25.1%. In the case of `O=C(c1ccc(F)c(Br)c1)N1CCCN2CCCC2C1` (centres undefined), the INHIBITION is listed as 59.4%. For `O=C(O)[C@@H]1CN(C(=O)NCC2CCCCC2)C[C@H]1c1ccccn1`, the INHIBITION is recorded as -43.5%. As for `CC1CCCN(C(=O)Nc2ccc(F)c(C(N)=O)c2)C1` (centres undefined), the INHIBITION stood at 23.6%.

As for `Clc1ccc(-n2cc(CNC3CCc4ncnn4C3)cn2)cc1` (centres undefined), the INHIBITION is 51.3%.

In the case of `CN(C)c1ncccc1CNS(=O)(=O)c1ccccc1F`, the INHIBITION stood at 34.7%.

For `CC1CCN(C(=O)CN2CC(c3nc(C4CC4)no3)C2)CC1`, the INHIBITION is recorded as 58.1%. `CCc1c(C(=O)NCC2CCS(=O)(=O)C2)cnn1-c1ccccc1` (centres undefined): the INHIBITION worked out at 4.71%. In the case of `Cn1c(=O)[nH]c(=O)c2c1nc1n2CC(c2ccc(Br)cc2)O1` (centres undefined), the INHIBITION turned out to be 1.985%. As to `O=c1occ(CN2CCOCC2)c(O)c1CN1CCOCC1`, the INHIBITION worked out at 3.19%. On to `Cc1ccc(CN2CC[C@@H]3[C@@H](CO[C@H]3CN(C)C)C2)o1`, for which the INHIBITION turned out to be 61.1%. As to `CCc1nccn1C1CCCN(C(=O)c2ccc(N(C)C)nn2)C1` (centres undefined), the INHIBITION is on record as 45.65%. Turning to `CCN1CCN(C2CCN(Cc3nc(CCOC)no3)CC2)C1=O`, the INHIBITION is 19.4%. The figure for `Cc1nc(C)n(C2CCCN(C(=O)c3csnn3)C2)n1` (centres undefined) is 11.6%. Consider `O=C(Nc1ccccc1)N1CCn2c(nnc2C2CCCN2)C1` (centres undefined), for which the INHIBITION came out at 46.6%. The figure for `CCn1cc(NC(=O)NCC(c2ccc(OC)cc2)N(C)C)cn1` (centres undefined) is 34.85%; for `Cc1nn(C)c(C)c1-c1nc2cc(S(=O)(=O)N3CCCC3)ccc2n1C` it is -28%. The result for `Cc1occc1C(=O)N1CCC[C@]2(C[C@@H](OCc3ccncc3)CO2)C1` reads -9.67%. The figure for `Cc1cc(C(=O)N2CCCC2CN2CCCC2)no1` (centres undefined) is 61.1%.

Regarding `O=C(Nc1nc(-c2ccccc2)ns1)N1CCC(F)CC1`, the INHIBITION amounted to -47%. As to `Cc1cnn(C2CN(CC(=O)NCCc3ccccc3)C2)c1`, the INHIBITION is reported as 27.4%. Turning to `Cc1occc(=O)c1OCc1noc(C(=O)NC(C)C)n1`, the INHIBITION amounted to 42.8%. Regarding `COC(=O)[C@H](C)NC(=O)CSCc1nc2sc(C(C)C)cc2c(=O)[nH]1`, the INHIBITION is on record as 28.7%. The result for `Cc1cnc(C(=O)N2CCCn3c(nc(CN(C)C)cc3=O)C2)cn1` reads -10.3%; that for `COc1ccc(C(CNS(=O)(=O)c2cn(C)nc2C)N2CCCC2)cc1` (centres undefined), 23.15%; that for `CN(C)Cc1nn(C)c2c1CN(C(=O)Nc1cccc(F)c1)C2`, -36.2%.

`CNc1cncc(C2CCCN2C(=O)CCn2ccnc2C(C)C)n1` (centres undefined): the INHIBITION is recorded as 21.685%. The result for `Cc1ccc(F)cc1-n1c(CN(C)S(C)(=O)=O)n[nH]c1=O` reads 49.4%. The figure for `CCN(CC)c1ncccc1CNCc1ccc(Cl)s1` is 49.4%; for `CS(=O)(=O)NCCNC(=O)Cc1ccc(Br)s1` it is -62.1%; for `NC(=O)NC(=O)C(c1ccccc1)N1CCN(Cc2ccccc2)CC1` (centres undefined) it is 24%. The result for `Cc1cc(NCc2cc3n(n2)CCCN(C(=O)C2CCC2)C3)ncn1` reads -2.46%; that for `Cc1nc2c(c(=O)n1C)CCN(Cc1cc3ccccc3[nH]1)CC2`, 60.4%; that for `Cc1cc(N(C)C)nc(N2CCN(Cc3nccn3C)CC2)n1`, -87%. In the case of `CCc1ccc(C2CC(=O)Nc3c2c(=O)[nH]n3C(C)C)cc1` (centres undefined), the INHIBITION stood at 79.7%. On to `CC(C)NC(=O)NC(C)c1nc(-c2ccccc2)cs1` (centres undefined), for which the INHIBITION is listed as 15.7%. For the compound `CC(C)Cc1noc(CN2CCOCC2)n1`, the INHIBITION worked out at 1.48%. The result for `CC1(C)[C@@H]2CC=C(CN3CCCn4nc(C(=O)NCCO)cc4C3)[C@H]1C2` reads 68.4%; that for `CC(=O)N1CCCN(C(=O)NCCCn2cncn2)CC1`, -10.895%.
